# An excerpt weighted towards active compounds, which were near 7.3% of everything screened.
# Luc counter: Counterscreen for Luciferase (Kinase-Glo TM) Inhibition; Luciferin 4-monooxygenase (Photuris pensylvanica), Q27757; Kinase-Glo luciferase, ATP luminescence, 8 min; Potency, µM (doses to about 38.3 µM), usual class: inhibitors; hit rate 0.28% among 200,000; AID 1379, 2008; further: nearly all actives have a fitted effect of over 60% in size
#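 Inhibition of Kinase-Glo luciferase light generation was assessed at 10 uM ATP in pH 7.2 imidazole buffer, with luminescence measured after eight minutes at ambient temperature.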
# ELG1 genotox: qHTS screen for small molecules that induce genotoxicity in human embryonic kidney (HEK293T) cells expressing luciferase-tagged ELG1 | HEK293T ELG1-luciferase reporter, luminescence, 16 h | Potency, µM (doses to about 46 µM), most hits filed as activators | hit rate 1.3% among 330,000 | AID 504466, 2011; further: nearly all actives have a fitted effect of over 60% in size
#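 DMSO vehicle served as control against compound-treated ELG1-luciferase HEK293T cells; exposure lasted 16 hr at 37 °C and 5% CO2, followed by ONE-Glo luminescence detection after 30 min.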
# FLuc counter: qHTS profiling assay for firefly luciferase inhibitor/activator using purifed enzyme and Km concentrations of substrates (counterscreen for miR-21 project); Luciferin 4-monooxygenase (Photinus pyralis), P08659; purified FLuc, Km substrates, luminescence inhibition; Potency, µM (series often up to 57.5 µM), hits mostly inhibitors; hit rate 6.9% among 360,000; AID 588342, 2011; further: nearly all actives have a fitted effect of over 55% in size
# Target sequence (P08659 whole entry, looked up): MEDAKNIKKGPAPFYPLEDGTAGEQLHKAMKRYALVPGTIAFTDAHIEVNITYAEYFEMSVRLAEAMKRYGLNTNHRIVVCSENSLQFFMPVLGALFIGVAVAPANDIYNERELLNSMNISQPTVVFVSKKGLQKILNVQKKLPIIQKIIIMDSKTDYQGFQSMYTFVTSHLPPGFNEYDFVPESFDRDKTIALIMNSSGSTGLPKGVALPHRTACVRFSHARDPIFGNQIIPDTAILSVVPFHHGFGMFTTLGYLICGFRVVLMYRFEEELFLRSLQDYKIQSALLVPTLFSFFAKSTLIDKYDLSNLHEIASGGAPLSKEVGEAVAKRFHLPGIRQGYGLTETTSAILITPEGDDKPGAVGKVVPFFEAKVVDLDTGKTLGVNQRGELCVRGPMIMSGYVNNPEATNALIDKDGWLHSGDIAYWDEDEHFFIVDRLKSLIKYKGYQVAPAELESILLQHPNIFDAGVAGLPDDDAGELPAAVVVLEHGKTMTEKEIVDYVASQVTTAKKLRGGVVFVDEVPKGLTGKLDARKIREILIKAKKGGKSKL
#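 Purified P. pyralis luciferase, 10 nM final, with Km-level 10 uM D-luciferin and 10 uM ATP in 50 mM Tris acetate pH 7.5, 10 mM Mg acetate, 0.01% Tween-20, 0.05% BSA; 6-point qHTS titration about 60 µM downward; luminescence read.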
# SMN2 splice up: qHTS Assay for Enhancers of SMN2 Splice Variant Expression. HEK293 SMN2-luciferase splicing reporter, luminescence, 30-36 h. hit rate 2.8% among 210,000. Potency, µM (series often up to 46.1 µM), usual class: activators. AID 1458, 2008; further: nearly all actives have a fitted effect of over 55% in size
#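 HEK293 cells carry an SMN2 […]–luciferase reporter in which exon 7 inclusion puts luciferase in frame. Cells were plated 10-12 h before compound addition, then incubated 30-36 h at 37C. ONE-Glo luminescence was read; sodium butyrate at 4.5 mM final served as control.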
# NPC1 prom act: qHTS Assay for NPC1 Promoter Activators; Potency, µM (series often up to 9.22 µM), hits mostly activators; Huh7 NPC1 promoter luciferase reporter, 24 h; hit rate 2.4% among 320,000; further: nearly all actives have a fitted effect of over 60% in size
#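 Huh7 reporter cells (NPC1 promoter driving luciferase) are dosed with compound for 24 h at 37 °C, 5% CO2; luciferase detection reagent is then added and luminescence measured after 10 min at ambient temperature.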
# Rab9 prom act: qHTS Assay for Rab9 Promoter Activators; Huh7 Rab9 promoter-luciferase reporter, luminescence, 24 h; Potency, µM (series often up to 9.22 µM), most hits filed as activators; hit rate 2.8% among 320,000; further: nearly all actives have a fitted effect of over 60% in size
#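 Stable Rab9-luc Huh7, 1500 cells/well, 2 h settle; cmpd in DMSO, 24 h, 37 °C/5% CO2; luciferase reagent 10 min RT; luminescence.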
# Numbers stand for hits; - = inactive; ? = inconclusive; . = no result shown; [ ] = another dose, or the depositor's remark. The call rests on the fitted dose curve; in most records, active means well fitted curve in the direction sought with a large enough effect; inconclusive means small, poorly fitted or top-dose-only effect, or another doubt; inactive means no such curve, though single readings can be large; an effect the other way counts as inactive or inconclusive.
SMILES,Luc counter,ELG1 genotox,FLuc counter,SMN2 splice up,NPC1 prom act,Rab9 prom act
CC(=O)c1cccc(NC(=O)c2sc(-n3nc(C)c(CCC(C)C)c3C)nc2C)c1,.,.,-,.,.,.
Cc1noc(-c2ccc(N3CCC(C)CC3)c([N+](=O)[O-])c2)n1,.,.,8.49µM,.,.,.
O=C(/N=C1\NC(=O)C(F)(C(F)(F)F)S1)NC1CCCCC1 (configuration not stated),-,-,13µM,?,-,-
O=C(CNC(=O)c1ccco1)Nc1ccc(N2CCCCCC2)cc1,.,?,16.9µM,.,-,-
COCCC(=O)Nc1ccc2c(c1)CN(C(=O)CCSC)CC2,.,-,-,.,-,-
COc1ccc(Nc2oc(-c3ccc(OC)cc3)nc2C#N)cc1,.,?,2.4µM,.,?,3.5µM
Cc1cccc(C(=O)NC2=NCCS2)c1,-,?,8.5µM,.,1.3µM,0.71µM
COc1ccccc1N1CCN(/N=C/c2cccc(O)c2)CC1,-,?,13µM,-,-,?
CC(=O)Nc1ccc(S(=O)(=O)Nc2nc3ccccc3nc2Nc2ccc3ccccc3c2)cc1,-,-,9.53µM,?,-,-
Cc1oc(C(=O)O)cc1COc1ccc2c3c(c(=O)oc2c1C)CCCC3,-,-,-,-,-,-
COc1c(Cl)cc(C(=O)Nc2ccccc2C(=O)O)cc1Cl,-,-,17µM,-,-,-
COc1ccc(CCCC(=O)N/N=C/c2cccc(OC)c2O)cc1C,-,?,17µM,-,-,-
CC(=O)c1ccc(NC(=O)C2CCN(S(=O)(=O)c3ccc4c(c3)CCCN4C(=O)C3CCC3)CC2)cc1,.,.,-,.,.,.
COc1ccc2c(c1)c1c(c(=O)n(-c3ccccc3C)c(=O)n1CC(N)=O)n2C,.,.,-,.,.,.
CCCCCN(C(=O)CSc1n[nH]c(-c2ccc(C)cc2)n1)c1c(N)n(CCCC)c(=O)[nH]c1=O,.,-,2.7µM,.,-,-
CN(C)C(=O)c1c(NC(=O)c2ccco2)sc2c1CCCCC2,-,-,?,-,-,-
Cc1ccc(N2C(=O)CCSC23C(=O)N(Cc2ccccc2)c2ccccc23)cc1F (configuration not stated),.,.,-,.,.,.
COc1ccc(S(=O)(=O)N(CCc2ccccc2)CC(=O)NCc2ccccc2)cc1OC,.,.,-,-,.,.
CCCn1c(/C=C/c2ccccc2)nc2ccccc21,-,?,3µM,11µM,1.8µM,1.8µM
Cc1ccc(OCc2cc(C(=O)NC(C)Cc3cccnc3)no2)cc1C (configuration not stated),.,-,13.5µM,.,?,?
O=C(NCC(c1cccnc1)N1CCc2ccccc2C1)c1ccc(F)c(F)c1 (configuration not stated),.,.,-,.,.,.
COc1cccc(Cn2cccc(NC(=O)NCc3ccccc3)c2=O)c1,.,-,21µM,.,-,-
COc1ccc(C(=O)O/N=C(\N)c2ccccn2)cc1,.,?,0.095µM,.,0.11µM,0.4µM
Nc1cccc2cc(S(=O)(=O)Nc3ccc(C(=O)O)cc3)ccc12,-[7.66 µM],.,.,-[9.22 µM],.,.
CC(C)Nc1cc(N2CCN(C3CCCCC3)CC2)c2noc3c2c1C(=O)c1ccccc1-3,.,.,-,-,.,.
SMILES,Luc counter,ELG1 genotox,FLuc counter,SMN2 splice up,NPC1 prom act,Rab9 prom act
COc1ccc(-c2cc3nc[nH]c(=O)c3s2)cc1,-,4.1µM,3.8µM,13µM,?,2.8µM
COc1cccc(Nc2ncnc3sccc23)c1,.,-,16.9µM,.,?,?
Cc1ccc(NC(=O)CSc2nc3c(c(=O)[nH]2)CCC3)cc1Cl,.,.,-,.,.,.
CCOC(=O)C(=O)Nc1ccc(OCc2ccccc2)cc1,-,-,?,.,-,-
CCC(C(=O)Nc1cc(C)ccc1OC)n1nnc(C(=O)OC)c1C(=O)OC (configuration not stated),.,.,-,-,.,.
Cc1cccc(N2CCN(C(=O)Cc3c(C(=O)O)c(C)cn3C)CC2C)c1 (configuration not stated),.,.,-,.,.,.
CCOC(=O)C1CCN(C(=O)c2cc(COc3ccc(F)cc3F)on2)CC1,.,20.6µM,13.5µM,.,2.82µM,2.82µM
CCOc1cc2c(cc1OCC)C(c1c(F)cccc1Cl)CC(=O)N2 (configuration not stated),.,.,-,-,.,.
Cc1noc2ncnc(N3CCCC(C(=O)Nc4cccc(C(F)(F)F)c4)C3)c12 (configuration not stated),.,.,-,.,.,.
CN(C)c1ccc(CN(C(=O)c2cc3ccccc3oc2=O)C2CCS(=O)(=O)C2)cc1 (configuration not stated),.,?,12µM,.,2.8µM,?
Cc1cc(N=Cc2c(CO)cnc(C)c2O)c(N=Cc2c(CO)cnc(C)c2O)cc1C.[Zn],-[7.66 µM],.,.,-[9.22 µM],.,.
Cc1ccc(-c2nc(NCc3ccco3)n(S(C)(=O)=O)n2)cc1,-,-,.,?,-,-
O=C(O)c1cc(-c2ccccc2)nc2nc(N3CCCCC3)sc12,-,-,17µM,-,-,-
CCCCCOc1ccc(C(=O)N(Cc2ccccc2)C2CCS(=O)(=O)C2)cc1 (configuration not stated),.,.,-,.,.,.
O=C1c2ccccc2CN1c1ccccc1,.,?,17µM,.,?,2µM
COC(=O)Nc1nnc(-c2ccccc2Cl)s1,-,23µM,11µM,?,?,-
C#CCSc1nncn1C(=O)/C=C/c1ccccc1,-,-,19µM,-,-,-
Cc1c(Cc2ccccc2)c(=O)oc2cc(OCC(=O)N3CCC(C(=O)O)CC3)ccc12,.,-,21µM,.,-,-
Fc1ccc(-c2csc(-c3nc(-c4ccc(Br)s4)cs3)n2)cc1,.,.,-,-,.,.
CCOCCn1c(COc2ccc(C)cc2)nc2ccccc21,-,-,?,?,-,?
CCCCCCc1cc2cc(C(N)=O)c(=N)oc2cc1O,-,-,17µM,-,-,-
COc1cc(/C=N/NC(=O)CN2CCCCC2)ccc1OCc1ccc(Br)cc1,-,?,15µM,10µM,-,-
CCc1cccc(NC(=O)c2oc3ccc4c(c3c2C)C(=O)CC(C)(C)O4)c1,.,.,0.85µM,.,.,.
Cc1nc(CSc2nsc(/C=C/N(C)C)c2C#N)cs1,-,-,24µM,-,-,-
O=C(Nc1ccc(N2CCCC2)c(Cl)c1)c1cccs1,?,2.3µM,2.4µM,2.8µM,0.71µM,0.45µM
SMILES,Luc counter,ELG1 genotox,FLuc counter,SMN2 splice up,NPC1 prom act,Rab9 prom act
CCOC(=O)c1sc(NC(=O)c2ccco2)nc1-c1ccccc1,-,-,-,-,-,-
O=C(Cc1ccc(F)cc1)Nc1nnc(SCC(=O)N2CCCCC2)s1,-,-,-,-,-,-
Cc1ccc(-c2nn(-c3ccc(F)cc3F)c3c2cnc2ccc(F)cc23)cc1,.,.,-,.,.,.
O=C(N/N=C/C(Cl)=C\c1ccccc1)c1cccs1,.,?,2.7µM,.,2.5µM,2µM
COc1cc(OC)c(OC)cc1/C=C1\Oc2cc(OCC(=O)N3Cc4ccccc4C[C@H]3C(=O)O)ccc2C1=O,.,-,?,.,-,-
Cc1cc(O)c(CN2CCN(c3ccccc3)CC2)c2oc(=O)cc(C)c12,.,.,-,.,.,.
O=C(Nc1cccc(O)c1)c1noc2c1CCCCC2,?,?,0.95µM,-,?,?
COc1ccc(OC)c(CNc2ncnc3c2nc2n3CCCC2)c1,.,.,-,.,.,.
COc1ccc(Oc2ncc3nc(C)c(=O)n(C4CC4)c3n2)cc1,-,.,.,-,.,.
